Laboratory results from PubChem BioAssay AID488969 (Vanderbilt High Throughput Screening Facility, 2010).
Whole data set: some 110,000 compounds, median “z-score” near -0.1, cut for the highest 2% near 2. Many of the other results were omitted from the sample, so the highest values are more common in it than they were. Active and inactive are the calls of the source.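 How the source made its calls: active means z-score in the third read window above 3 or below -3; inactive means the rest.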

The molecules below were run against Metabotropic glutamate receptor 8 (Rattus norvegicus) (UniProt P70579) (assay: mGluR8 Gi/Go-coupled signaling modulation – cell-based, rat, thallium flux, HTS, primary screen (AID 488969)). Details: HEK293 rat mGluR8, GIRK (G protein-gated inwardly rectifying potassium channel) thallium flux, FluoZin2; at 10 µM; stronger effect = higher value; submaximal glutamate (EC20) added with thallium.
Sequence of Metabotropic glutamate receptor 8 (Rattus norvegicus) (P70579 whole entry, looked up): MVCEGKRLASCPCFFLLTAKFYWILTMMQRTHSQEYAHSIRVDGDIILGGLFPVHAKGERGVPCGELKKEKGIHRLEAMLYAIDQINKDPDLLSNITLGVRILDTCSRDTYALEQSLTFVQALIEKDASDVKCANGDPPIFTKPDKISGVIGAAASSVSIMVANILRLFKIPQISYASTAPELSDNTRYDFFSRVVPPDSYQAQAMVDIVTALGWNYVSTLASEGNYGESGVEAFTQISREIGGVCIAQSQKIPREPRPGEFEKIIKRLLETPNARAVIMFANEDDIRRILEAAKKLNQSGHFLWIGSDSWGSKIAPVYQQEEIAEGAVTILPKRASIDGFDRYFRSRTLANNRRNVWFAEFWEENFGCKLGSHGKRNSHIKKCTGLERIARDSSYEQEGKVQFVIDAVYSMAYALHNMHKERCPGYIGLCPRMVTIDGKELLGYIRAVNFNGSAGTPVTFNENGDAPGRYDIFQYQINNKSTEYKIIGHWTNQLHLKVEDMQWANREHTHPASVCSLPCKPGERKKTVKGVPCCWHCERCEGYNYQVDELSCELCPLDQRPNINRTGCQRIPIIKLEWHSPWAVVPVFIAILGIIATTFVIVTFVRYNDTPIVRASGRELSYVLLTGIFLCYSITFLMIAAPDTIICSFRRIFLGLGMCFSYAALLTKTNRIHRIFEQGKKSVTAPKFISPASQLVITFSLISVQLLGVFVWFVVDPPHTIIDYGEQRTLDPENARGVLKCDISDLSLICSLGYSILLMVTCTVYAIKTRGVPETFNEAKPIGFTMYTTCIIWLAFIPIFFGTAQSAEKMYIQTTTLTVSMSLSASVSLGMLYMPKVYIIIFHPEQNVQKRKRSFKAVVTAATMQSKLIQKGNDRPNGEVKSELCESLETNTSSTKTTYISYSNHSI
For COc1cc(OC)c(OC)cc1/C=N/NC(=O)c1ccc(=O)n(C)c1, the z-score was -0.238.
In the case of O=c1c(-c2ccco2)[n+]([O-])c2ccccc2n1OCc1ccccn1, the z-score is reported as -0.153.
In the case of O=C(Nc1nc(=S)ss1)c1ccc(Cl)cc1Cl, the z-score is reported as 4.46 (active).
Molecule COC(=O)c1sccc1NC(=O)Cc1ccc(Br)cc1 has a z-score of -0.0914.
Molecule Fc1cccc(NC(=S)Nc2ccc(Br)cc2)c1 has a z-score of 0.843.
Work on COc1ccc(/C=C2\C(=O)N(c3c(Cl)cc(Cl)cc3Cl)N=C2NC(=O)c2cccc([N+](=O)[O-])c2)cc1 yielded a z-score of -0.0535.
Molecule O=S(=O)(c1ccc2ccccc2c1)N1CCC(c2nc(-c3ccncc3)no2)CC1 has a z-score of 0.107.
For COc1ccccc1NC(=S)NNC(=S)Nc1ccc(OC(F)F)cc1, the z-score was -0.345.
COc1ccc(OCCCN2CCCC(C)C2)cc1 (stereo not drawn) gave a z-score of 0.314.
For COc1cc(NC(=O)c2ccc(-c3ccc(Br)cc3)o2)ccc1NC(=O)C(C)C, the z-score was 0.116.
For Clc1ccc(-c2n[nH]c3c2CCC3)c(Cl)c1, the z-score was 0.0993.
CCc1cccc(CC)c1NC(=S)N1CCn2cccc2C1c1cccnc1 (stereo not drawn) was tested, and the z-score was 0.37.
CCOC(=O)c1cc(-c2ccc(Cl)cc2)nc2c1c(C)nn2CCC#N was tested, and the z-score was 3.13 (active).
With CCCCN(CCCNC(=O)C1CCN(S(=O)(=O)N2CCOCC2)CC1)c1ccccc1 the z-score was -1.17.
CC1Cc2ccccc2N1C(=S)NC(=O)c1ccc(Cl)cc1Cl (stereo not drawn) was tested, and the z-score was 13.5 (active).
COc1ccc(NC(=S)NNC(=O)c2ccccc2OC(F)F)cc1 showed a z-score of 0.204.
Molecule CCOC12CC(C)(C)CC(C)(CC3=C1C(=O)CC(C)(C)C3)C2 (stereo not drawn) has a z-score of 2.32.
CC1(C)Cc2nc3sc4c(OCc5ccccc5)ncnc4c3cc2CO1 was tested, and the z-score was -0.0531.
COc1ccc(/C=N/NC(=O)CCCOc2ccc(Cl)cc2Cl)cc1 was tested, and the z-score was -0.126.
In the case of O=C(Nc1cccc2ncccc12)c1ccc(-c2ccc(Br)cc2)o1, the z-score is reported as -0.163.
For CCOC(=O)N1CCN(C(=O)C2CCN(S(=O)(=O)c3ccccc3)CC2)CC1, the z-score was -0.151.
Cc1noc(C)c1C(=O)N1CCN(C(=O)c2sc3cc(Cl)ccc3c2Cl)CC1 was tested, and the z-score was -0.676.
In the case of Cc1cc(OCCN2CCCCC2)nc2ccccc12, the z-score is reported as 0.234.
O=C(NCc1ccccc1)c1cnc2n(c1=O)CCS2 gave a z-score of -0.0906.
For O=C(NCc1nnc(SCC(=O)N2CCN(c3ccccc3)CC2)o1)c1ccco1, the z-score was -0.268.
Cc1cc(C)c2[nH]c(=O)c(=O)[nH]c2c1 showed a z-score of -0.178.
For Cc1cc(C)nc(NS(=O)(=O)c2ccc(N/C=C3\CCCC3=O)cc2)n1, the z-score was -0.331.
Molecule CSc1ccccc1NC(=O)COc1ccccc1Cl has a z-score of -1.54.
Molecule CCN(CCCNC(=O)CCNC(=O)Cn1cnc2ccccc2c1=O)c1ccccc1 has a z-score of 0.554.
COc1ccc(NC(=S)NNC(=O)COc2ccc(Cl)cc2Cl)cc1 gave a z-score of 2.95.
For Cc1ccc(S(=O)(=O)N(C)Cc2cc3ccccc3[nH]c2=O)cc1, the z-score was -0.0752.
Cn1cccc1Cc1nnc(SCC(=O)N2CCCCCC2)n1-c1ccc(F)cc1 showed a z-score of 2.24.
In the case of COc1cccc(C(=O)OCC(=O)Nc2cc(C)c(C)cc2[N+](=O)[O-])c1, the z-score is reported as -0.131.
With COc1ccc(NC(=O)[C@H](COCc2ccccc2)NC(=O)OC(C)(C)C)cc1 the z-score was 0.329.
COc1cc(/C=C2\SC(c3ccc(C)cc3)=NC2=O)ccc1O was tested, and the z-score was -0.769.
Molecule C=CCNC(=S)N1CCN(c2ccc([N+](=O)[O-])cc2)CC1 has a z-score of 2.09.
With FC(F)(F)Oc1ccc(NC(=S)NCc2ccccc2)cc1 the z-score was 3.23 (active).
With CCN(CC)C(=O)C(Sc1ccccc1)c1ccccc1 (stereo not drawn) the z-score was 0.926.
CNS(=O)(=O)c1ccc(NC(=O)c2nc3nc(C)cc(C(F)F)n3n2)cc1 gave a z-score of -0.548.
O=CN1CCN(C(C(=O)NC2CCCC2)c2ccc(Cl)cc2)CC1 (stereo not drawn) was tested, and the z-score was 0.0147.
Work on CC(C)n1c(O)c(N=NC(=O)c2ccccc2NS(=O)(=O)c2cccs2)c2ccccc21 yielded a z-score of -0.411.
With CCOC(=O)c1c(NC(=S)Nc2ccccc2)sc2c1CCN(CCc1ccccc1)C2 the z-score was 0.012.
For COc1ccc2nc(SCc3cnc(C)nc3N)[nH]c2c1, the z-score was 0.0366.
COc1ccc(C)cc1NC(=O)c1ccccc1NS(=O)(=O)c1cccc2cccnc12 showed a z-score of 2.02.
Work on Cc1ccc(/C=N/n2c(-c3ccncc3)n[nH]c2=S)cc1 yielded a z-score of 0.0356.
COc1ccc(/C=N/NC(=O)CSc2nnc(C)n2-c2ccccc2)c(OC)c1OC was tested, and the z-score was -0.14.
CCOC(=O)c1sc(NC(=O)CN(CC)CC)c(C(=O)OCC)c1C was tested, and the z-score was -0.132.
With O=S(=O)(Nc1ccc(Cc2ccncc2)cc1)c1cccs1 the z-score was -0.0895.
Work on Cc1noc(C)c1S(=O)(=O)N1CCCC(C(=O)N2CCC(C)CC2)C1 (stereo not drawn) yielded a z-score of 1.01.
With CC(C)(C)C1CCC2(CC1)NC(=S)N(c1ccccc1)N2 (stereo not drawn) the z-score was 0.0264.
Cc1cc(NC(=O)C(C)Oc2ccc(Cl)cc2Cl)n(-c2ccccc2)n1 (stereo not drawn) gave a z-score of -0.237.
For COc1ccc(CNC(=O)CCSCc2ccccc2Cl)c(OC)c1, the z-score was -0.407.
CCOC(=O)Nc1cc(C)ccc1OC was tested, and the z-score was 0.0736.
N#Cc1c[nH]n2c(=O)c3c(nc12)CCCC3 gave a z-score of -0.482.
CC(C)CC(=O)NC(=S)Nc1nc(-c2ccc(Cl)cc2)cs1 was tested, and the z-score was 0.0823.
Molecule CC(Sc1ccccc1)C(=O)Nc1ccc(S(=O)(=O)N2CCOCC2)cc1 (stereo not drawn) has a z-score of 0.0953.
O=C(NCC1CCCO1)c1ccc2c(=O)n(CC3CCCO3)c(=S)[nH]c2c1 (stereo not drawn) showed a z-score of 0.352.
CCCOc1cccc(C(=O)NC(=S)Nc2ccccc2)c1 showed a z-score of 0.0309.
c1csc(-c2nnc(NC3CCCCC3)c3ccccc23)c1 showed a z-score of -1.27.
CN1C(=O)C(O)(C2OC(C)(C)CCC2=O)c2ccccc21 (stereo not drawn) was tested, and the z-score was -0.0799.
CCn1c(SCC(=O)Nc2ccccc2OC)nc2ccccc2c1=O was tested, and the z-score was -0.373.
For COc1ccc(/C=N/Nc2cc(C)nc(NS(=O)(=O)c3ccc(C)cc3)n2)cc1, the z-score was -0.501.
With COC(=O)c1cccc(NC(=S)Nc2cccc(Cl)c2C)c1 the z-score was 0.445.
CN(CC(=O)Nc1ccccc1Br)Cc1nc2ccccc2c(=O)[nH]1 gave a z-score of 0.733.
Work on O=c1c2ccccc2nc(COc2ccccc2)n1/N=C/c1c[nH]c2ccccc12 yielded a z-score of -0.533.
CS(=O)(=O)Nc1ccc2c(c1)nc1n2CCOC1 showed a z-score of -0.149.
Work on CC1(C)NC(=O)N(CC(O)CNC23CC4CC(CC(C4)C2)C3)C1=O (stereo not drawn) yielded a z-score of 0.426.
In the case of CC(NC(=O)c1ccccc1)C(=O)NC1=NCCS1 (stereo not drawn), the z-score is reported as 0.0634.
COCCSc1nnc(NC(=O)Cc2cccs2)s1 was tested, and the z-score was 0.124.
For Cc1[nH]n(-c2cccc3ccccc23)c(=O)c1/C=N/c1sc2c(c1C#N)CCC2, the z-score was 8.05 (active).
CCCCCCCCCc1nc(N)n[nH]1 showed a z-score of -0.191.
For FC(F)(F)c1ccc(CSc2nccn2-c2ccccc2)cc1, the z-score was 0.167.
With O=C(CCCCCN1C(=O)c2ccccc2C1=O)Nc1ccc(F)cc1 the z-score was -0.0499.
O=C(NCc1cccs1)c1cc2c(s1)-c1ccccc1OC2 was tested, and the z-score was -0.399.
CC(=O)C1=C(c2ccccc2)NC(=O)NC1c1ccccc1OCC#N (stereo not drawn) was tested, and the z-score was 1.96.
Molecule CCOC(=O)CC12CN3CN(C1)CC(CC(=O)OCC)(C3)C2=O has a z-score of -0.0089.
CCN(CC)CCNC(=O)c1ccc2c(=O)n(C3CCCC3)c(=S)[nH]c2c1 gave a z-score of 0.125.
O=C(COc1ccc(Br)cc1CO)Nc1ccccc1 showed a z-score of -0.336.
In the case of CCCN1C2=NCCCN2c2ccccc21, the z-score is reported as 0.397.
COc1ccc(S(=O)(=O)N2CCC(C(=O)N3CCN(c4ccccc4OC)CC3)CC2)cc1 gave a z-score of -0.274.
For Cc1noc(/C=C/N(C)C)c1S(=O)(=O)N(C)CC(=O)NC1CCCCC1, the z-score was 2.18.
CCOC(=O)C1=C(c2ccccc2)N=C2SCC(=O)N2C1c1cccc(OC)c1 (stereo not drawn) gave a z-score of -0.311.
Molecule COc1ccc(CNC(=O)C2CCCN(c3nc4ccccc4o3)C2)c(OC)c1 (stereo not drawn) has a z-score of 0.18.
Work on N#Cc1c2n(c3c(=S)nc[nH]c13)CCCCC2 yielded a z-score of 2.2.
For Cc1c(C2Nc3ccccc3NC3=C2C(=O)CC(C)(C)C3)cnn1C (stereo not drawn), the z-score was 4.64 (active).
COc1ccc(OC)c(C(=O)CSc2nc3cccnc3n2C)c1 gave a z-score of 0.718.
Cc1cc(NC(=O)COc2ccccc2)n(-c2ccccc2)n1 gave a z-score of -0.119.
Molecule CCN1C(=O)/C(=C/c2ccc(N3CCCC3)cc2)NC1=S has a z-score of 1.3.
In the case of O=c1[nH]c(SCCOc2ccccc2)nc2ccccc12, the z-score is reported as -0.359.
With Cc1ccc(NC(=O)C2CCCN2S(=O)(=O)c2cccc3cccnc23)cc1F (stereo not drawn) the z-score was 2.9.
CNC(=S)N/N=C(\C)c1ccc(-n2ccnc2)cc1 showed a z-score of -0.579.
In the case of Cc1ccc(-n2[nH]c(C)c(C=Nc3ccc(S(=O)(=O)Nc4nc(C)cc(C)n4)cc3)c2=O)c(C)c1, the z-score is reported as -0.0925.
CC(C)(C)OC(=O)COc1cc(O)c2c(=O)cc(-c3ccccc3)oc2c1 was tested, and the z-score was 4.76 (active).
Work on CN(C)c1cccc(N=C2C=C(N3CCOCC3)CC(C)(C)C2)c1 yielded a z-score of 2.3.
CCCCN(C)S(=O)(=O)c1ccc(C(=O)Nc2nnc(-c3cccs3)o2)cc1 was tested, and the z-score was 7.18 (active).
CCOc1ccc2[nH]c(=O)c(C(c3nnnn3C3CCCCC3)N3CCN(CC)CC3)cc2c1 (stereo not drawn) showed a z-score of 0.408.
O=C(C1CCCN(S(=O)(=O)c2cccc3cccnc23)C1)N1CCc2ccccc21 (stereo not drawn) was tested, and the z-score was -1.2.
COc1ccsc1C(=O)N1CCN(Cc2ccc3c(c2)OCO3)CC1 was tested, and the z-score was -0.0804.
For CCN(CC)c1ccc(NC(=O)c2cccnc2)cc1, the z-score was -0.663.
Cc1ccc2[nH]c3c(=O)n(CCC4=CCCCC4)cnc3c2c1 gave a z-score of -0.447.
ClCc1nnc(-c2ccccc2)o1 showed a z-score of -0.143.
For Cc1cccc(CSc2cccc3cccnc23)c1, the z-score was 8.5 (active).
In the case of O=C(NC(=S)Nc1ccccn1)c1ccco1, the z-score is reported as 1.2.
Molecule CCOC(=O)Cn1c(=O)oc2cc(S(=O)(=O)Nc3ccc(N(CC)CC)cc3C)ccc21 has a z-score of 2.74.
Cc1cc(C)n2nc(C(=O)OCC(=O)c3cc(C)n(C)c3C)nc2n1 showed a z-score of -0.164.
With Cc1cccc(OC(C)C(=O)N2CCCc3ccccc32)c1 (stereo not drawn) the z-score was -0.141.
O=C(O)c1ccc(-c2nc(-c3ccccc3)c(-c3ccccc3)[nH]2)cc1 gave a z-score of -1.56.
For O=C(/C(=C/c1ccc(Cl)cc1)c1nc2ccccc2[nH]1)c1ccccc1, the z-score was -0.287.
In the case of O=C(CCNc1cc(Cl)cc(Cl)c1)c1cccs1, the z-score is reported as 0.0113.
O=C(Cn1nc(Cl)nc1Cl)c1cc2ccccc2oc1=O showed a z-score of -0.931.
In the case of COc1ccc(C2C(C(=O)c3ccco3)=C(O)C(=O)N2CCOCCO)cc1OC (stereo not drawn), the z-score is reported as -0.0423.
S=C(Nc1cccc(Cl)c1)Nc1ccccc1Oc1ccccc1 was tested, and the z-score was 15.4 (active).
In the case of CCCc1nc(NCC2CCCO2)c2nnn(Cc3ccccc3)c2n1 (stereo not drawn), the z-score is reported as -0.932.
COc1cccc(Nc2nc(NCCO)c3ccccc3n2)c1 gave a z-score of -0.496.
In the case of Cc1cccc(N2C(=O)CS/C2=N\NC(=O)c2ccc(Br)cc2)c1C, the z-score is reported as 1.16.
Work on Clc1cccc(Cl)c1CO/N=C/c1c(-c2ccccc2)nc2n1CCS2 yielded a z-score of -0.177.
Molecule O=C(NNc1nc2ccccc2s1)c1ccc(F)cc1 has a z-score of 0.186.
In the case of COc1ccc([C@@H]2Sc3cc(OC)ccc3N(CCN(C(C)C)C(C)C)C(=O)[C@H]2OC(C)=O)cc1, the z-score is reported as 2.62.
